# Screening data as filed in PubChem BioAssay.
# Shown are actives, neighbours in structure and some others; about 10% of the full set was active somewhere.
# Six1-Eya2 inh: Six1/Eya2 interaction inhibition; AID 651725; Q15475+O00167; 0.56% of 360,000 active; AlphaScreen GST-Six1/His-Eya2 binding, biochemical; hits give low values; activity change, % (concentration not given with the values); in the data active = activity change below about -65%; inconclusive = mostly about -30% to -63%
#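 AlphaScreen luminescence read after one hour at 37 °C in darkness. Pin-transferred compounds met GST-Six1 and His-Eya2 protein (5X stock 250 nM/500 nM) plus glutathione donor and Ni-chelate acceptor beads (5X, 50 ug/mL).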
# JMJD2A Tudor inh: inhibitors of human JMJD2A Tudor domain; O75164; AlphaScreen JMJD2A-Tudor / H3K4me3 peptide binding; Potency, µM (titrated, usually from 114 µM), actives largely listed as inhibitors; 4.4% of 390,000 active; AID 504339; note: nearly all actives have a fitted effect of over 50% in size
# G9a inh: inhibitors of human histone lysine methyltransferase G9a | 8.8% of 350,000 active | Potency, µM (series often up to 102 µM), usual class: inhibitors | AID 504332 | G9a H3K9 monomethylation, AlphaScreen, 2 h | Q96KQ7; note: nearly all actives have a fitted effect of over 75% in size
#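 Chemiluminescent proximity detection of H3K9 monomethylation, read after 10 min bead incubation in the dark. Reaction: 20 nM G9a, 500 nM biotin-H3K9 peptide, 20 uM SAM cofactor, 2 h, room temperature, following 15 min enzyme-compound preincubation.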
# BAZ2B inh: blocks human BAZ2B. 4.4% of 360,000 active. AlphaScreen BAZ2B-H3K14Ac peptide displacement. AID 504333. Potency, µM (titrated, usually from 114 µM), actives largely listed as inhibitors. Q9UIF8; note: nearly all actives have a fitted effect of over 60% in size
#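 Compounds, titrated to a top concentration of 110 uM, were incubated 30 min at room temperature with preformed BAZ2B/acetyl-K14 H3 peptide complex (50 nM each). Proximity signal was measured by AlphaScreen after 20 min with beads.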
# HP1b chromo inh: blocks HP1-beta chromodomain binding to methylated histone tails | 0.56% of 390,000 active | Potency, µM (top dose mostly 114 µM), usual class: inhibitors | AlphaScreen HP1-beta / biotin-H3K9me3 peptide binding; note: nearly all actives have a fitted effect of over 70% in size
#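 HP1-beta protein (50 nM final) preincubated 30 min at room temperature with biotinylated H3(1-18)K9me3 peptide (50 nM) in PBS pH 7.4, 0.01% Tween-20, then compound added for 30 min. AlphaScreen streptavidin donor/nickel chelate acceptor beads (10 ug/mL final), 30 min dark, luminescence read.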
# CtBP-E1A inh: inhibitors of CtBP/E1A interaction. AlphaScreen GST-E1A/His-CtBP binding, 1536-well; hits give low values. activity change, % (test concentration not listed). 0.49% of 340,000 active. AID 651724; in the data active = activity change below about -65%; inconclusive = mostly about -30% to -63%
#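 GST-E1A and His-tagged CtBP (125 nM each as 5X stock) were preincubated with pin-transferred compound for 2 h at 37 °C in the dark, then glutathione donor and nickel acceptor beads were added for 1 h before AlphaScreen reading.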
# A number is an active result; n = inactive; u = inconclusive; x = no result given; [ ] = another dose, or the depositor's remark. Unless noted, calls come from the whole dose curve; as a rule, active = well fitted inhibition curve with a large enough effect; inconclusive = small, poorly fitted or top-dose-only effect; inactive = no such curve, though single readings can be large or run the other way.
SMILES,Six1-Eya2 inh,JMJD2A Tudor inh,G9a inh,BAZ2B inh,HP1b chromo inh,CtBP-E1A inh
Cc1ccc(-n2c(=O)c3c(c4cc(C)ccc4n3C)n(CC(=O)Nc3cc(C)cc(C)c3)c2=O)cc1,x,n,n,n,n,x
O=C(Cn1cc(COc2ccccc2C(F)(F)F)nn1)c1ccc(O)cc1,n,44.7µM,x,x,n,n
COc1ccc(S(=O)(=O)Oc2c(OC)cc(C(=S)N3CCOCC3)cc2OC)cc1,n,n,22µM,n,n,n
O=C1/C(=C/C=C/c2ccco2)SC(=S)N1c1ccc(O)cc1,u,n[11.4 µM],13µM,32µM,28µM,u
Cc1cc(C(c2cc(C)c(N)c(C)c2)c2ccco2)cc(C)c1N,u,79.4µM,x,x,79.4µM,n
CC(=O)NC1=C(NC2CCS(=O)(=O)C2)C(=O)c2ccccc2C1=O (stereo not drawn),n,20µM,1.78µM,n,44.7µM,n
COC(=O)c1ccc(CSc2nc3c([nH]c4ccccc43)c(=O)n2-c2cc(C)cc(C)c2)o1,x,n,n,n,n,x
O=c1ccc2cc(S(=O)(=O)Nc3ccc(F)c(Cl)c3)ccc2[nH]1,x,n,n,n,n,x
COc1ccc(C(=O)COC(=O)c2ccc(Cl)nc2)c(OC)c1,n,n,n,79.4µM,n,n
CCOc1cc(C=NNC(=O)c2cccc(S(=O)(=O)N3CCCC3)c2)ccc1O,-66.5,n,x,x,n,x
CC1=C(C(=O)OC(C)C)C(c2cccs2)N2C(=O)CCSC2=N1 (stereo not drawn),n,n,n,n,n,n
CC(=O)OCc1cnc(C)c2oc(=O)c(C(=O)Nc3cccc(F)c3)cc12,x,n,n,n,n,x
COc1ccc(/C=C/C(=O)NC(=S)Nc2ccc(S(=O)(=O)Nc3cc(OC)ncn3)cc2)cc1,n,n,40µM,n,n,u
Cc1ccc(-c2c3c(=O)n(C)c(=O)n(C)c3cn2Cc2cccnc2)cc1,n,n,7.9µM,n,n,n
COc1cc(N=Nc2ccc(C(=O)N(C)C)cc2)c(C)cc1N,n,3.5µM,x,x,20µM,n
C[C@@H]1NC(=O)c2cc([N+](=O)[O-])cc(I)c2OCC[C@@H](C(=O)NC(CC(=O)O)C(N)=O)NC(=O)[C@H](CCC(=O)O)NC1=O (stereo partly drawn),n,u,35.5µM,n,n,n
COc1cc(NC(=O)Cn2c(=O)n(Cc3ccccc3OC)c(=O)c3cccnc32)cc(OC)c1,x,n,n,n,n,x
Cc1cc(C)cc(N=Cc2c(O)c3ccccc3oc2=O)c1,n,n,n,n,n,n
COCCSc1nc2c(c(=O)[nH]c(=O)n2C)n1CCCc1ccccc1,n,n,x,n,n,n
Cc1cc(C)cc(NC(=O)c2cnn(-c3ccc(C)c(C)c3)c2C2CCNCC2)c1,x,n,u,n,n,x
NC(=O)C1CCN(CC(=O)Nc2cc(S(=O)(=O)N3CCOCC3)ccc2N2CCCC2)CC1,n,n,20µM,n,n,x
COc1ccc(NS(=O)(=O)c2cc(NC(=O)C3CC3)ccc2N2CCCCC2)cc1,n,n,n,x,n,n
COc1ccc(CCN2C(=O)CC(Cc3ccc(C)cc3)C2=O)cc1OC (stereo not drawn),n,10µM,n[0.501 µM],n,n,n
CCCc1cc2c(=O)c(-c3nc4ccccc4s3)c(COCC(=O)O)oc2cc1O,n,u,50.1µM,n,n,n
CN(C)c1ccc(CNc2nc3ccccc3n2C)cc1,n,x,x,x,x,n
SMILES,Six1-Eya2 inh,JMJD2A Tudor inh,G9a inh,BAZ2B inh,HP1b chromo inh,CtBP-E1A inh
Cc1ccccc1CNC(=O)C(C)N(c1ccccc1)S(C)(=O)=O (stereo not drawn),x,n,n,n,n,x
COC(=O)c1ccc(-n2c(C)cc(/C=N/n3cnnc3)c2C)cc1,n,n[11.4 µM],56.2µM,u,n,n
COc1ccc(NS(=O)(=O)c2ccc3[nH]c(=O)ccc3c2)cc1OC,x,u,n,u,n,x
CCc1nn2c(=O)cc(COC(=O)C(CC)c3ccccc3)nc2s1 (stereo not drawn),x,n,n,n,n,x
CCCOC(=O)C(=O)NNc1ccccc1,n,n,40µM,n,n,n
Cc1cccc(C)c1NC(=O)C1CCCN(S(=O)(=O)c2c(C)noc2/C=C/N(C)C)C1 (stereo not drawn),x,n,n,n,n,x
CCOC(=O)c1c(CSc2ccsc2)n(C)c2cc(Br)c(O)c(CN(C)C)c12,n,u,32µM,u,n,n
Nc1ccc(C(=O)Nc2ccc3cc(S(=O)(=O)O)ccc3c2)cc1,u,n,x,x,n,u
O=C(NNS(=O)(=O)c1ccccc1)c1cccc([N+](=O)[O-])c1,n,12.6µM,u,n,n,n
CCOc1cccc(CNc2ccc(O)cc2)c1OCc1ccc(Cl)cc1,n,79µM,14µM,n,n,u
COc1cccc(CNC(=O)CCc2c(C)nn(-c3ccc(N4CCCC4)nn3)c2C)c1,x,n,n,u,n,x
COc1cc([N+](=O)[O-])cc(/C=N/NC(=O)c2cc(-c3ccccc3)nc3ccccc23)c1O,u,79.4µM,n,50.1µM,n,-87.9
COc1ccc(Cn2c(C(=O)O)c(CNC3CCCCCC3)c3ccc(OC)cc32)cc1,x,n,n,u,n,x
CC(=O)N1CC=C2C(C#N)=C(N)C(C#N)(C#N)[C@H](c3ccoc3)[C@H]2C1,n,n,u,n,n,n
O=C(CCS(=O)(=O)c1nc(-c2ccc3c(c2)OCO3)cc(C(F)(F)F)n1)Nc1ccc(F)c(Cl)c1,x,n,n,n,n,x
O=C(Cc1ccc(F)cc1)Nc1ccc(S(=O)(=O)N2CCCC2)cc1,n,n,50µM,n,n,n
CCCCNC(=O)c1nn(-c2ccc(C)cc2)c(=O)c2c1c1ccccc1n2C,x,n,n,x,n,x
O=[N+]([O-])c1ccc(/C=N/n2c(-c3cccnc3)n[nH]c2=S)cc1,n,8.91µM,n,n,n,n
Cc1ccccc1-c1noc(CCC(=O)Nc2cccc(C)c2C)n1,x,n,n,n,n,x
Cc1cccc(N2C(=O)N(Cc3cccc(C#N)c3)c3ccccc3S2(=O)=O)c1,x,n,n,n,n,x
COc1ccc(CNC(=O)c2cc3c(=O)n(Cc4cccs4)ccc3nc2C)cc1,x,n,n,n,n,x
O=C(CN1CCCC1)NC12CC3CC(CC(C3)C1)C2,n,n,n,n,n,n
CCCC1=NN2C(=N)/C(=C\c3cc(C)n(-c4cccc(C)c4)c3C)C(=O)N=C2S1,n,n,n,n,n,n
O=C(OCC1CCCO1)c1ccc2c(c1)N(Cc1ccccc1)C(=O)c1ccccc1S2(=O)=O (stereo not drawn),x,n,n,n,n,x
O=C(CCS(=O)(=O)c1cc(Br)cc2c1N(C(=O)C1CC1)CC2)N1CCN(c2cccc(Cl)c2)CC1,x,n,u,n,n,x
CCOc1ccccc1NC(=O)Cn1c(=O)n(Cc2nc(C)no2)c(=O)c2ccccc21,x,n,u,n,n,x
O=C(CCn1c(=O)c2ccccc2n(CC(=O)Nc2cccc(F)c2)c1=O)NCCc1ccccc1,x,n,n,n,n,x
COc1cccc(C2=NN(C(=O)c3ccco3)C(c3ccco3)C2)c1 (stereo not drawn),n,n,44.7µM,u,n,n
CCC(C(=O)Nc1nccs1)c1ccccc1 (stereo not drawn),n,n,n,n,n,n
